# Reference: PubChem BioAssay AID1159580 (chemical genetic matrix, 2015)
# Out of some 5,500 compounds screened, about 2,000 (36%) were called active. Another 18% or so got no clear call; they are omitted. This is one part of the list. A number with no mark means an inactive call. No stated cut-off is given here; in the data, active means normalized growth mostly below about 0.91 (no sharp cut-off); inconclusive means no clear call, values can overlap the other calls; inactive means mostly above about 0.92.
# Assay: chemical genetic growth profiling, strain panel (AID 1159580);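 further: tested at 20 µM; growth read once vehicle control cultures reached saturation at 30 °C; 1 = growth at the plate median or of vehicle wells; lower values mean less growth of the strain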
# Conditions: S. cerevisiae deletion strains, growth OD
# [1] = locus YAL040C, strain CLN3, hits give low values
# [2] = locus YDR363W, strain ESC2, hits give low values
# [3] = locus YER002W, strain NOP16, hits give low values
# [4] = locus YGR078C, strain PAC10, hits give low values
# [5] = locus YMR263W, strain SAP30, hits give low values
# [6] = locus YMR307W, strain GAS1, hits give low values
# [7] = locus YNL153C, strain GIM3, hits give low values
# [8] = locus YNL175C, strain NOP13, hits give low values
# [9] = locus YNL197C, strain WHI3, hits give low values
# [10] = locus YNL224C, strain SQS1, hits give low values
# [11] = locus YOR083W, strain WHI5 (second series), hits give low values
# [12] = locus YPL241C, strain CIN2, hits give low values
smiles,measurement,setting,value
Cc1nc2c(OCc3ccccc3)cccn2c1CC#N,normalized growth,[1],0.99
same,normalized growth,"locus YCL061C, strain MRC1 (second series), hits give low values",0.996
same,normalized growth,[2],0.987
same,normalized growth,[3],0.991
same,normalized growth,[4],0.996
same,normalized growth,[5],1
same,normalized growth,[6],0.974
same,normalized growth,[7],0.994
same,normalized growth,[8],0.991
same,normalized growth,[9],1
same,normalized growth,[10],0.995
same,normalized growth,"locus YNL322C, strain KRE1, hits give low values",1.01
same,normalized growth,[11],0.97
same,normalized growth,[12],1
CC(C)(C)c1csc(NC(=O)Nc2ccc(Cl)cc2)n1,normalized growth,"locus YAR019C, strain CDC15, hits give low values",0.989
same,normalized growth,"locus YBL105C, strain PKC1, hits give low values",0.972
same,normalized growth,"locus YBR135W, strain CKS1, hits give low values",0.973
same,normalized growth,"locus YBR136W, strain MEC1, hits give low values",0.976
same,normalized growth,"locus YBR160W, strain CDC28, hits give low values",0.985
same,normalized growth,"locus YDL017W, strain CDC7, hits give low values",0.982
same,normalized growth,"locus YDL028C, strain MPS1, hits give low values",0.973
same,normalized growth,"locus YDL101C, strain DUN1, hits give low values",0.974
same,normalized growth,"locus YDL108W, strain KIN28, hits give low values",0.978
same,normalized growth,"locus YDL132W, strain cdc53, hits give low values",0.974
same,normalized growth,"locus YDL214C, strain PRR2, hits give low values",0.684 (active)
same,normalized growth,"locus YDR052C, strain DBF4, hits give low values",0.983
same,normalized growth,"locus YDR054C, strain cdc34, hits give low values",0.974
same,normalized growth,"locus YDR226W, strain ADK1, hits give low values",0.973
same,normalized growth,"locus YDR477W, strain SNF1, hits give low values",0.605 (active)
same,normalized growth,"locus YER123W, strain YCK3, hits give low values",0.466 (active)
same,normalized growth,"locus YER133W, strain GLC7, hits give low values",0.534 (active)
same,normalized growth,"locus YFL009W, strain cdc4, hits give low values",0.972
same,normalized growth,"locus YFL029C, strain CAK1, hits give low values",0.97
same,normalized growth,"locus YFR003C, strain YPI1, hits give low values",0.981
same,normalized growth,"locus YFR019W, strain FAB1, hits give low values",0.722 (active)
same,normalized growth,"locus YFR028C, strain CDC14, hits give low values",0.97
same,normalized growth,"locus YGR040W, strain KSS1, hits give low values",0.634 (active)
same,normalized growth,"locus YGR052W, strain FMP48, hits give low values",0.304 (active)
same,normalized growth,"locus YGR092W, strain DBF2, hits give low values",0.48 (active)
same,normalized growth,"locus YHR030C, strain SLT2, hits give low values",0.39 (active)
same,normalized growth,"locus YHR079C, strain IRE1, hits give low values",0.509 (active)
same,normalized growth,"locus YHR082C, strain KSP1, hits give low values",0.466 (active)
same,normalized growth,"locus YHR205W, strain SCH9, hits give low values",0.583
same,normalized growth,"locus YIL147C, strain SLN1, hits give low values",0.972
same,normalized growth,"locus YJL095W, strain BCK1, hits give low values",0.345 (active)
same,normalized growth,"locus YJL128C, strain PBS2, hits give low values",0.905
same,normalized growth,"locus YJL157C, strain FAR1, hits give low values",0.81
same,normalized growth,"locus YJR016C, strain ILV3, hits give low values",0.981
same,normalized growth,"locus YJR066W, strain TOR1 (second series), hits give low values",0.625 (active)
same,normalized growth,"locus YJR066W, strain TOR1, hits give low values",0.452 (active)
same,normalized growth,"locus YKL048C, strain ELM1, hits give low values",0.609 (active)
same,normalized growth,"locus YKL067W, strain YNK1, hits give low values",0.732 (active)
same,normalized growth,"locus YKL101W, strain HSL1, hits give low values",0.441 (active)
same,normalized growth,"locus YKL193C, strain SDS22, hits give low values",0.981
same,normalized growth,"locus YKL203C, strain TOR2, hits give low values",0.565 (active)
same,normalized growth,"locus YLR113W, strain HOG1, hits give low values",0.28 (active)
same,normalized growth,"locus YLR133W, strain CKI1, hits give low values",0.687 (active)
same,normalized growth,"locus YLR403W, strain SFP1, hits give low values",0.601 (active)
same,normalized growth,"locus YML070W, strain DAK1, hits give low values",0.441 (active)
same,normalized growth,"locus YMR001C, strain CDC5, hits give low values",0.97
same,normalized growth,"locus YMR205C, strain PFK2 (second series), hits give low values",0.705 (active)
same,normalized growth,"locus YMR277W, strain FCP1, hits give low values",0.974
same,normalized growth,"locus YNL006W, strain LST8, hits give low values",0.979
same,normalized growth,"locus YNL020C, strain ARK1, hits give low values",0.67 (active)
same,normalized growth,"locus YNL161W, strain CBK1, hits give low values",0.969
same,normalized growth,"locus YNL183C, strain NPR1, hits give low values",0.281 (active)
same,normalized growth,"locus YNL207W, strain RIO2, hits give low values",0.97
same,normalized growth,"locus YNL222W, strain SSU72, hits give low values",0.983
same,normalized growth,"locus YNL307C, strain MCK1 (second series), hits give low values",0.553 (active)
same,normalized growth,"locus YOL078W, strain AVO1, hits give low values",0.982
same,normalized growth,"locus YOL136C, strain PFK27, hits give low values",0.719
same,normalized growth,"locus YOR061W, strain CKA2, hits give low values",0.732
same,normalized growth,"locus YOR119C, strain RIO1, hits give low values",0.524 (active)
same,normalized growth,"locus YOR231W, strain MKK1, hits give low values",0.5 (active)
same,normalized growth,"locus YOR329C, strain SCD5, hits give low values",0.982
same,normalized growth,"locus YPL031C, strain PHO85, hits give low values",0.43 (active)
same,normalized growth,"locus YPL153C, strain RAD53, hits give low values",0.481 (active)
same,normalized growth,"locus YPL204W, strain HRR25, hits give low values",0.529 (active)
same,normalized growth,"locus YPL209C, strain IPL1, hits give low values",0.98
same,normalized growth,"locus YPL256C, strain CLN2, hits give low values",0.44 (active)
same,normalized growth,"locus YPR025C, strain CCL1, hits give low values",0.977
same,normalized growth,"locus YPR106W, strain ISR1, hits give low values",0.97
same,normalized growth,"locus YPR111W, strain DBF20, hits give low values",0.967
same,normalized growth,"strain NNK1, hits give low values",0.953
same,normalized growth,"strain TSCII, hits give low values",0.981
Cc1cc(NC(=O)Nc2ccc3c(ccn3C)c2)sn1,normalized growth,[1],0.993
same,normalized growth,[2],1.02
same,normalized growth,[3],0.992
same,normalized growth,[4],0.999
same,normalized growth,"locus YGR229C, strain SMI1, hits give low values",1
same,normalized growth,"locus YJR075W, strain HOC1, hits give low values",1
same,normalized growth,[5],0.968
same,normalized growth,[6],0.996
same,normalized growth,[7],1.04
same,normalized growth,[8],1.02
same,normalized growth,[9],0.983
same,normalized growth,[10],0.996
same,normalized growth,[11],1.01
same,normalized growth,[12],0.992
